Hit rate of the full screen: of about 16,000 compounds, about 4,000 (25%) were called active. Not shown: some 26% with an inconclusive outcome. Not all results are given here. A number with no mark means an inactive call. Calls follow the shape of the dose curve; as a rule, active = well fitted curve in the direction sought with a large enough effect; inconclusive = small, poorly fitted or top-dose-only effect, or effect the other way; inactive = no such curve, though single readings can be large or run the other way.
Target: Cytochrome P450 2C9 (Homo sapiens) (UniProt P11712)
Experiment: Cytochrome panel assay with activity outcomes
Conditions: recombinant CYP, pro-luciferin dealkylation, luminescence, p450-cyp2c9; series mostly up to 57.1 µM; activity, negative = inhibition: at the top concentration
% is scaled to controls: 0 for no effect and ±100 for the full control effect.

Chain of Cytochrome P450 2C9 (Homo sapiens) (P11712 whole entry, looked up): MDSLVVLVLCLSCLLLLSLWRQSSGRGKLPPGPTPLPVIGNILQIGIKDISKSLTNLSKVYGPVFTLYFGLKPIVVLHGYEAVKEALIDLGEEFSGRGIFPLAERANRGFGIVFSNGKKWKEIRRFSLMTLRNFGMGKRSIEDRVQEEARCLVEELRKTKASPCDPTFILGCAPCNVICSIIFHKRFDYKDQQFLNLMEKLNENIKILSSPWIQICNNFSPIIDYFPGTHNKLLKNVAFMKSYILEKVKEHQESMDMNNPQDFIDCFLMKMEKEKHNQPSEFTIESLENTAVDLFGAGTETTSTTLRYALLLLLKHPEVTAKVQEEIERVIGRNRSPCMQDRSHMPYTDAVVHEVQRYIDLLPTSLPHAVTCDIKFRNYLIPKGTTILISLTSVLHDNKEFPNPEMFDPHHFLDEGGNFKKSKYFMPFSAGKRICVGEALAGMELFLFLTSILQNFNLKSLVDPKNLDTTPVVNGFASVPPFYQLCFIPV

Compound	AC50	activity, negative = inhibition
C#CCSc1nnc(-c2sc3ccccc3c2Cl)o1		-29.7%
Clc1ccc(Cn2c(CN3CCCC3)nc3ccccc32)cc1		-38.8% [at 25.6 µM]
Cc1noc(C)c1-c1cc(NCc2cccs2)ncn1		17.3% [at 2.29 µM]
CC(C)(C)c1ccc(O)c(CN(Cc2cc(C(C)(C)C)ccc2O)C2CCCCC2)c1		-4.75% [at 11.4 µM]
N#[N+]c1ccc(Nc2ccccc2)cc1		5.95% [at 11.4 µM]
COc1ccc(-c2cc(C(F)(F)F)nc(N3CCN(C)CC3)n2)cc1OC		-22.7%
COC(=O)c1cc(NS(=O)(=O)c2ccc(N3CCCCCC3)c([N+](=O)[O-])c2)cc(C(=O)OC)c1	2.24 µM (active)	
Nc1nc(SCc2ccccc2Cl)cc(C(=O)O)n1		0.0938% [at 11.4 µM]
CCSc1ncc(/C=N/Nc2ccc(F)cc2)n1C	12.6 µM (active)	
c1ccc(Nc2nc(-c3ccoc3)nc3ccccc23)cc1		-10.3% [at 2.29 µM]
CN(C)S(=O)(=O)Oc1ccc(Cl)cc1C(=O)Nc1cccc(C(F)(F)F)c1	7.94 µM (active)	
Cc1ccccc1-n1ncc2c(SCC(=O)N3c4ccccc4CC3C)ncnc21 (stereo not given)	10 µM (active)	
Cc1onc(-c2ccccc2Cl)c1C(=O)NCC(=O)O		-18%
COc1ccc(C2/C(=C(/O)c3ccc(Cl)cc3)C(=O)C(=O)N2CCN2CCOCC2)c(OC)c1 (stereo not given)		-24.6%
Cc1ccccc1OCC(=O)NC(=S)Nc1ccc(Br)c(C)n1		-24.6%
O=c1[nH][nH]c(C(F)(F)F)c1C=Nc1ccccc1Cl		-29.7%
Cc1ccc(CC(=O)N2CC(C)OC(C)C2)cc1 (stereo not given)		6.48%
C(/C=C/c1ccco1)=N/N1CCN(c2ccccc2)CC1		-16.4%
CN(C)CCn1nnnc1SCC1=C(C(=O)O)N2C(=O)[C@@H](NC(=O)Cc3csc(N)n3)[C@@H]2SC1		-7.71% [at 25.6 µM]
Cc1ccc(C(C)C)n1C(=O)OC(C)(C)C		0.745% [at 11.4 µM]
Cc1ccc(OCC(=O)NNC(=O)c2cc3ccccc3o2)cc1		-5.57%
CCOC(=O)c1[nH]c2cc3c(cc2c1NC(=O)CN1CCC2(CC1)OCCO2)OCO3		-24.5%
O=C(COc1ccccc1Cl)NC(=S)Nc1cccc(NC(=O)c2ccccc2Cl)c1	0.794 µM (active)	
Cc1ccc(N(CCC#N)C(=O)CSc2ccc3c(c2)OCCO3)cc1	5.01 µM (active)	

Compound	AC50	activity, negative = inhibition
CCC(NC(=O)C1(C)CC1(Br)Br)c1ccc(C)cc1 (stereo not given)	5.01 µM (active)	
CCn1c(-c2ccccc2Cl)nn(CC(=O)Nc2ccc(OC)cc2)c1=S	2.24 µM (active)	
CCOCCCN1CC(C(=O)NCCc2ccc(C)cc2)CC1=O (stereo not given)	8.91 µM (active)	
Nc1ccn([C@H]2O[C@@H](COP(=O)(O)O)[C@@H](O)[C@H]2O)c(=O)n1		-6.67% [at 11.4 µM]
CC(C)(C)c1ccc(COC(=O)CNC(=O)CNC(=O)Cc2ccccc2)cc1		-35.6%
O=c1cc(-c2ccccc2)oc2cc(O)c(O)c(O)c12		3.94%
O=C(O)c1nnsc1-c1csnn1		-13.9% [at 11.4 µM]
O=S(=O)(c1ccccc1)N1CCC2(CCCN(C(c3ccccc3)c3ccccc3)C2)CC1		-16.2%
CO[C@H]1C=CO[C@]2(C)Oc3c(C)c(O)c4c(O)c(c5c(c4c3C2=O)NC2(CCN(CC(C)C)CC2)N=5)=NC(=O)C(C)=CC=C[C@@H](C)[C@@H](O)[C@@H](C)[C@@H](O)[C@@H](C)[C@@H](OC(C)=O)[C@@H]1C		5.75% [at 25.6 µM]
NC(=O)CNC(=O)[C@@H]1CC2(CC(c3ccccc3)=NO2)CN1C(=O)c1ccc(Br)cc1 (stereo not given in full)		-2.63%
CS(=O)(=O)c1ccc(/C=N\NC(N)=S)cc1		-1.25% [at 11.4 µM]
CCOC(=O)c1nnc(-c2ccccc2)nc1NCc1ccccc1	25.1 µM (active)	
O=C1NC(c2ccccc2)=NC1(NS(=O)(=O)c1ccccc1)C(F)(F)F (stereo not given)		-1.05%
CCC/C=C(\CCC)C(NC(=O)c1ccc(C(F)(F)F)cc1)c1ccc(C(F)(F)F)cc1 (stereo not given)		-1.68%
CCc1ccc(OCCCC(=O)Nc2ccc(N3CCCCC3)cc2)cc1		-21.4%
COc1cccc(Cn2c(=O)c(-c3cc(F)cc(F)c3)nc3cnc(N(C)C)nc32)c1		-2.46%
Cc1cc(C)n(Cc2ccc(NC(=O)c3ccc(COc4ccccc4Br)cc3)cc2)n1	1.12 µM (active)	
COCCNC(=O)C(c1ccc(C)o1)N(CC1CCCO1)C(=O)Cn1nnc2ccccc21 (stereo not given)		-0.853%
Cc1sc2nc(C3CC3)nc(SCC(=O)N3CC(=O)Nc4ccccc43)c2c1C	1 µM (active)	
O=C(N/N=C\c1cn(-c2ccccc2)nc1-c1ccccc1)c1ccc2c(c1)OCO2	3.98 µM (active)	
COc1nc(OCCNC(C)=O)nc(N(C)C)n1		-4.85%
COc1ccccc1-c1nc(N2CCN(C)CC2)c2ccccc2n1		11.5% [at 2.29 µM]
O=S(=O)(Nc1ccc(Cc2ccncc2)cc1)c1ccc(Br)cc1	0.0141 µM (active)	
Nc1ncnc2nc(N3CCN(CCO)CC3)[nH]c12		-3.79% [at 11.4 µM]

Compound	AC50	activity, negative = inhibition
CC1(C)CC(=O)C(C(C#Cc2ccccc2)C2=C(O)CC(C)(C)CC2=O)=C(O)C1	15.8 µM (active)	
CCCNS(=O)(=O)c1ccc(OCC(=O)OC)cc1	7.08 µM (active)	
Cn1cc(-c2nc3cncnc3n(Cc3ccc(F)cc3)c2=O)c2ccccc21		7.71%
CO[C@]1(C2=NCCN2)COc2ccccc2O1		17.2%
CCN(CC)S(=O)(=O)c1ccc(OC)c(NC(=O)CSc2ccccc2)c1	2.51 µM (active)	
O=c1cnc2cnc(OCc3ccccc3)nc2n1Cc1ccc(F)cc1		-2.86%
CCc1nnc(NC(=O)CCC(=O)N2CCN(c3ccccn3)CC2)s1		-20.4%
Cc1ccc(Oc2cc(N3CCOCC3)nc(-c3ccccc3)n2)cc1	17.8 µM (active)	
Cc1noc(C)c1C(=O)N1CCC[C@@]2(CCN(c3ncccn3)C2)C1		-5.51%
CCOC(=O)C[C@@H](C(=O)OCC)[C@@H]1CCCCC1=O		19.8% [at 11.4 µM]
Cn1c(=O)c2c(nc(C(=N)SCC(=O)O)n2C)n(C)c1=O		-13.3% [at 11.4 µM]
N#Cc1c(-c2ccc(Cl)cc2)nc2n(c1=O)CCCS2	12.6 µM (active)	
C#CCCCO/N=C1/C[C@@H](O)[C@@H](O)[C@@H]2[C@@H]3C(=O)N([C@@H](C)c4ccccc4)C(=O)[C@H]3CC[C@@H]12		-23.8% [at 11.4 µM]
CC(C)(C)CNC(CO)C12CC3CC(CC(C3)C1)C2 (stereo not given)		-9.91%
CCc1nc(N2CCC3(CC2)OCCO3)c2nnn(Cc3ccccc3Cl)c2n1	11.2 µM (active)	
COc1ccc(C(=O)NC(C)c2cc(OC)c(OC)cc2Br)cc1 (stereo not given)	12.6 µM (active)	
Cc1cc(C)n(-c2ccc(F)cc2)c(=O)c1C(=O)O		-2.88%
O=C1CCc2cc(OCCCCc3nnnn3C3CCCCC3)ccc2N1		-17.9%
CCNc1ncc2nc(-c3cc(F)cc(F)c3)c(=O)n(C[C@H]3CCCO3)c2n1		5.57%
CC(C)CN1CC[C@@]2(CCCN(C(=O)c3cnccn3)C2)C1		-8.06%
COC(=O)c1c(NC(C)=O)sc(Cc2ccccc2)c1C	10 µM (active)	
O=C1Nc2ccccc2/C1=N/c1sc2c(c1C(=O)NCCc1ccccc1)CCCC2	3.98 µM (active)	
O=C(O)Cc1cc(I)c(Oc2ccc(O)c(I)c2)c(I)c1	5.01 µM (active)	
Cc1[nH]nc(Nc2ccccc2)c1[N+](=O)[O-]	20 µM (active)	

Compound	AC50	activity, negative = inhibition
CCC(C)NS(=O)(=O)c1ccc(OCC(=O)Nc2ccc3c(c2)OCCO3)cc1 (stereo not given)	3.98 µM (active)	
CC(=O)O[C@]1(C)N=NC2(CCCCC2)O1		16.8% [at 11.4 µM]
c1ccc(CN2CCC3(CCCc4ccccc43)CC2)cc1		-8.57%
O=C(O)C1CCCN1C(=O)OCc1ccccc1 (stereo not given)		-14.5%
Cc1ccc(-c2c(C)sc(NC(=O)C3C4CCC(O4)C3C(=O)O)c2C(=O)OC(C)C)cc1 (stereo not given)		-14.7%
Cc1noc(C)c1-c1nccc(N(C)C)n1		-8.59% [at 2.29 µM]
Cc1ccccc1-c1cncnc1N(C)Cc1ccco1		-10.8% [at 2.29 µM]
CC(=O)NNC(=O)N1Cc2ccccc2Oc2ccc(Cl)cc21		-14.7%
CN(C)c1cc(=O)n2c(n1)SCCC2		-4.22%
CC[n+]1c(P(=O)([O-])c2ccccc2)[nH]c2ccccc21		-26.6%
O=C(CC1CCCCC1)N1CCC(c2nc(-c3ccc(S(=O)(=O)N4CCCC4)cc3)no2)CC1	7.94 µM (active)	
CC1(C)Cc2c(sc3nc(-c4ccccc4)n(N)c(=O)c23)CO1	12.6 µM (active)	
CCN1C(=O)[C@H]2[C@H]3[C@H](O)[C@H](O)C/C(=N/O[C@@H]4O[C@H](COC(C)=O)[C@@H](OC(C)=O)[C@H](OC(C)=O)[C@H]4OC(C)=O)[C@@H]3CC[C@@H]2C1=O		-1.58% [at 11.4 µM]
O=C(Nc1ccc(-c2cn3ccccc3n2)cc1)c1cc(Br)ccc1O		-1.72% [at 11.4 µM]
Nc1nc2c(nc(Br)n2[C@@H]2O[C@H]3COP(=O)(O)O[C@@H]3[C@H]2O)c(=O)[nH]1		-6.44%
NC(=O)/C(=N\OC(=O)c1ccco1)c1nc(-c2ccc(Br)cc2)cs1		58.2%
O=C(Nc1cccc(F)c1)N1CCC2(CC1)CCN(C(=O)c1cnccn1)CC2		-5.81%
Cc1nc(SCc2cccc(Oc3ccccc3)c2)n[nH]1	15.8 µM (active)	
COc1cccc(/C=N\NC(=O)c2cc(OCC(F)(F)F)ccc2OCC(F)(F)F)c1		-8.34%
O=C1[C@H]2[C@H]3[C@H](O)[C@H](O)C/C(=N/OCc4ccccc4)[C@@H]3CC[C@@H]2C(=O)N1C[C@@H]1CCCO1		7.38% [at 11.4 µM]
O=C(CSc1ccc(Cl)cc1)Nc1ccc(N2CCN(C(=O)c3ccc(Cl)cc3)CC2)cc1	5.01 µM (active)	
N#C/C(=C\c1ccc(O)c(O)c1)C(=O)NCCc1ccccc1		-33.5%
CCn1c(C)nc2cc(S(=O)(=O)C(F)F)ccc21		-25.1%

— PubChem BioAssay AID1851 (National Center for Advancing Translational Sciences (NCATS), 2009)
